Data taken from the supplement of paper PMC12340641.
Counter-ions that a name gives are not always drawn.

Columns and labels:
[1] = target: IKZF1 (dCK*-IKZF1 fusion in HEK293FT) (UniProt Q13422); assay: inhibition of IKZF1 HTRF signal (DMSO = 0%, pomalidomide 10 uM = 100%); higher = lower IKZF1 protein level; settings: compound concentration: 5 uM, overnight (~20 h)
How it was run: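 HEK293FT cells stably expressing a dCK*-IKZF1 fusion (2000/well, 384-well) were treated overnight at 37 °C with 5 μM compound in single wells. They were then lysed 30 min at room temperature, and lysate was incubated overnight with a commercial HTRF total-IKZF1 antibody kit. The time-resolved FRET ratio (665/620 nm) was background-subtracted. Percent inhibition of IKZF1 signal was normalised per plate to vehicle (0%) and a reference degrader (100%).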

HEK293FT dCK*-only = assay: relative growth in counter assay (no AraC = 100%, AraC + DMSO = 0%); higher = more growth rescue independent of IKZF1; settings: compound concentration: 5 uM; AraC concentration: 0.3 uM; overnight pretreatment + 4 days AraC
How it was run: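 In 384-well plates, 300 HEK293FT cells per well expressing an engineered kinase construct alone got 5 μM compound 2 h after seeding. After overnight at 37 °C, 0.3 μM nucleoside suicide substrate plus medium was applied for 4 days. Counting of Hoechst 33342-stained nuclei by imaging on day 5 was normalised per plate, with 100% for no-substrate wells and 0% for substrate plus vehicle.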

HEK293FT dCK*-IKZF1 = assay: relative growth recovery (pomalidomide 10 uM = 100%, DMSO = 0%); higher = more growth rescue (IKZF1 fusion degradation); settings: compound concentration: 5 uM; AraC concentration: 0.3 uM; overnight pretreatment + 4 days AraC
How it was run: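 On day 5, whole-well imaging was used to count Hoechst 33342-stained nuclei of HEK293FT cells stably carrying a deoxycytidine kinase–IKZF1 fusion. These cells had received 5 μM compound 2 h after seeding, followed after overnight at 37 °C by a nucleoside suicide substrate at 0.3 μM plus medium for 4 days. Growth recovery was normalised on each plate against a reference degrader and vehicle, which defined 100% and 0%, and values are duplicate means from separate days.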

Sequence of IKZF1 (dCK*-IKZF1 fusion in HEK293FT) (Q13422 whole entry, looked up, the tested form may be a part): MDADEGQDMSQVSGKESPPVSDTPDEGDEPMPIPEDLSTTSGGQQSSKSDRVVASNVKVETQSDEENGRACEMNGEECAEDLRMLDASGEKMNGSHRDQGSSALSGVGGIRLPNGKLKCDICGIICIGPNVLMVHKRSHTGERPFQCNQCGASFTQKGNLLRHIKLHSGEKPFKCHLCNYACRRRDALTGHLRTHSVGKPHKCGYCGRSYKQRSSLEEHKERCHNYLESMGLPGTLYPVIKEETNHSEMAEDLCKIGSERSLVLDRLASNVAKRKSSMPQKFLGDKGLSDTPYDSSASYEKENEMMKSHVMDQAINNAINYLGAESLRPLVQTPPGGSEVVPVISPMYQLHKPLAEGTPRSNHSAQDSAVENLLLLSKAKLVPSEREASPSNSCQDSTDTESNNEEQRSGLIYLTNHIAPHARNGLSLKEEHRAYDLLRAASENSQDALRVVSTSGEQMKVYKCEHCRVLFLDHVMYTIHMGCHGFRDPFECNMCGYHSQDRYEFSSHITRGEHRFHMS

## COc1cc(CN(CCN)C(=O)c2cccs2)ccc1OCc1ccccc1
[1]
  inhibition of IKZF1 HTRF signal: -24.8%
HEK293FT dCK*-only
  relative growth in counter assay: 7.03%
HEK293FT dCK*-IKZF1
  relative growth recovery: 0.355%

## N=c1ccn2c(n1)O[C@H]1[C@H](O)[C@@H](CO)O[C@H]12 [Cyclocytidine HCl]
[1]
  inhibition of IKZF1 HTRF signal: -19.3%
HEK293FT dCK*-only
  relative growth in counter assay: -34%
HEK293FT dCK*-IKZF1
  relative growth recovery: -12.9%

## c1ccc(CNc2nc(NCc3ccccc3)c3ccccc3n2)cc1
[1]
  inhibition of IKZF1 HTRF signal: -15.7%
HEK293FT dCK*-only
  relative growth in counter assay: -18.5%
HEK293FT dCK*-IKZF1
  relative growth recovery: -4.85%

## CC(CNC1CCCCC1)OC(=O)c1ccccc1 (centres undefined) [hexylcaine]
[1]
  inhibition of IKZF1 HTRF signal: -36.3%
HEK293FT dCK*-only
  relative growth in counter assay: 0.35%
HEK293FT dCK*-IKZF1
  relative growth recovery: -0.215%

## CCCCCCCCCCC(CO)CCCCCCCC (centres undefined) [2-Octyldodecan-1-ol]
[1]
  inhibition of IKZF1 HTRF signal: -45%
HEK293FT dCK*-only
  relative growth in counter assay: -4.55%
HEK293FT dCK*-IKZF1
  relative growth recovery: -2.31%

## CC[C@@]1(O)C(=O)OCc2c1cc1n(c2=O)Cc2cc3c(CN(C)C)c(O)ccc3nc2-1 [Topotecan HCl]
[1]
  inhibition of IKZF1 HTRF signal: 54.2%
HEK293FT dCK*-only
  relative growth in counter assay: -34.6%
HEK293FT dCK*-IKZF1
  relative growth recovery: -13.3%

## Cc1cc(C)c(C2=NOC3C4CCC(C4)C23)c(C)c1 (centres undefined)
[1]
  inhibition of IKZF1 HTRF signal: -34%
HEK293FT dCK*-only
  relative growth in counter assay: 1.92%
HEK293FT dCK*-IKZF1
  relative growth recovery: -0.34%

## CCc1ccc(OCc2ccccc2C(=O)Nc2ccc3nc(C)cc(N)c3c2)cc1
[1]
  inhibition of IKZF1 HTRF signal: 41.1%
HEK293FT dCK*-only
  relative growth in counter assay: -34.6%
HEK293FT dCK*-IKZF1
  relative growth recovery: -14.6%

## CN(Cc1cnc2nc(N)nc(N)c2n1)c1ccc(C(=O)NC(CCC(=O)O)C(=O)O)cc1 (centres undefined) [Methotrexate]
[1]
  inhibition of IKZF1 HTRF signal: -46%
HEK293FT dCK*-only
  relative growth in counter assay: -30.3%
HEK293FT dCK*-IKZF1
  relative growth recovery: -9.97%

## O=c1c(-c2ccccc2)c1-c1ccccc1 [diphencyprone]
[1]
  inhibition of IKZF1 HTRF signal: -25.4%
HEK293FT dCK*-only
  relative growth in counter assay: -31.8%
HEK293FT dCK*-IKZF1
  relative growth recovery: -11.2%

## COC(=O)C1=C(C)NC(C)=C(C(=O)OC(C)C)C1c1cccc2nonc12 (centres undefined) [isradipine]
[1]
  inhibition of IKZF1 HTRF signal: -28.6%
HEK293FT dCK*-only
  relative growth in counter assay: -4.67%
HEK293FT dCK*-IKZF1
  relative growth recovery: 1.6%

## c1cncc(CN2CCC(n3ncc4c(N5CCOCC5)nc(-c5ccc6[nH]ccc6c5)nc43)CC2)c1
[1]
  inhibition of IKZF1 HTRF signal: 30.4%
HEK293FT dCK*-only
  relative growth in counter assay: -26.4%
HEK293FT dCK*-IKZF1
  relative growth recovery: -11.3%

## COc1ccc(CN2CCN(C(c3ccc(F)cc3)c3ccc(F)cc3)CC2)c(OC)c1OC
[1]
  inhibition of IKZF1 HTRF signal: -50.6%
HEK293FT dCK*-only
  relative growth in counter assay: 1.19%
HEK293FT dCK*-IKZF1
  relative growth recovery: 0.625%

## O=C(Nc1cccc(C(F)(F)F)c1)Nc1ccc(Br)cc1-c1nnn[nH]1
[1]
  inhibition of IKZF1 HTRF signal: -23.4%
HEK293FT dCK*-only
  relative growth in counter assay: -0.22%
HEK293FT dCK*-IKZF1
  relative growth recovery: -2.33%

## C[C@H]1O[C@@H](n2cc(F)c(=O)[nH]c2=O)[C@H](O)[C@@H]1O
[1]
  inhibition of IKZF1 HTRF signal: -24.1%
HEK293FT dCK*-only
  relative growth in counter assay: -10.6%
HEK293FT dCK*-IKZF1
  relative growth recovery: 0.84%

## [2H]C([2H])([2H])C(O)(CCO[C@@H](C)[C@H]1CC[C@H]2/C(=C/C=C3/C[C@@H](O)C[C@H](O)C3=C)CCC[C@]12C)C([2H])([2H])[2H] [maxacalcitol]
[1]
  inhibition of IKZF1 HTRF signal: -24.6%
HEK293FT dCK*-only
  relative growth in counter assay: 9.68%
HEK293FT dCK*-IKZF1
  relative growth recovery: 7.53%

## CN(C)C1CCN(C(=O)c2ccc(NC(=O)Nc3ccc(-c4nc(N5CCOCC5)nc(N5CCOCC5)n4)cc3)cc2)CC1
[1]
  inhibition of IKZF1 HTRF signal: 27.3%
HEK293FT dCK*-only
  relative growth in counter assay: -6.76%
HEK293FT dCK*-IKZF1
  relative growth recovery: -0.95%

## CC(C)(C#N)c1ccc(N2C(=O)OCc3cnc4ccc(-c5cnc6ccccc6c5)cc4c32)cc1
[1]
  inhibition of IKZF1 HTRF signal: 17.1%
HEK293FT dCK*-only
  relative growth in counter assay: 3.56%
HEK293FT dCK*-IKZF1
  relative growth recovery: -2.14%
